Rows were chosen to be rich in hits. Some 6.9% of all compounds tested hit in one or more screens of this group.
Giardia kill: Small Molecules that selectively kill Giardia lamblia: qHTS | AID 540267, 2011 | activity change, % at 7.66 µM, hits read low | actives 0.15% (n = 340,000) | Giardia lamblia trophozoite viability; in the data active = activity change below about -80%; inconclusive = between about -30% and that limit;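 note: parasites exposed to compound for two days anaerobically before the ATP read; % is set by controls: 0 for no effect and ±100 for the full control effect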
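Luminescence from cellular ATP indicates surviving trophozoites (100 cells/well) following 48 hrs anaerobic compound treatment at 37 deg C; signal develops 15-30 min at room temperature.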
MCF10A rereplic: A quantitative high throughput screen for small molecules that induce DNA re-replication in MCF 10a normal breast cells; MCF 10A DNA re-replication, Hoechst nuclear intensity, 48 h; AID 624296, 2012; Potency, µM (highest dose often 46.1 µM), inactives show at the highest dose activity, positive = re-replication, usual class: activators; actives 2.9% (n = 350,000); note: potency is the fitted concentration of half-maximal effect; % of control where 0% means no effect; nearly all actives have a fitted effect of over 50% in size
Vif-APOBEC3F blk: qHTS for Inhibitors of Vif-A3F Interactions: qHTS | HeLa A3F-eYFP + Vif (tagged APOBEC3F with the HIV-1 protein that degrades it), YFP fluorescence increase | Potency, µM (top dose mostly 46.1 µM), for the others: top-dose activity, negative = active | actives 0.2% (n = 390,000) | AID 602313, 2012; note: potency is the fitted concentration of half-maximal effect; % of control where 0% means no effect; nearly all actives have a fitted effect of over 65% in size
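HeLa cells stably expressing A3F-eYFP plus Vif, plated and incubated overnight at 37 deg C, then exposed to compounds overnight at 37 deg C. Blocked degradation read as raised yellow fluorescence (Ex 488/Em 500-530).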
SW480 rereplic: A quantitative high throughput screen for small molecules that induce DNA re-replication in SW480 colon adenocarcinoma cells | SW480 DNA re-replication, Hoechst DNA content imaging, 48 h | Potency, µM (highest dose often 46.1 µM), for inactives: at the top dose re-replication activation, hits mostly activators | actives 1.8% (n = 340,000); note: potency is the fitted concentration of half-maximal effect; % of control where 0% means no effect; nearly all actives have a fitted effect of over 55% in size
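Hoechst fluorescence of nuclei (405 nm excitation, 500-530 nm emission) measured by plate-scanning imager after 48 hr compound exposure at 37 C; re-replication scored as increased number of nuclei with elevated intensity.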
IL-1B inflam inh: qHTS for Inhibitors of Inflammasome Signaling: IL-1-beta AlphaLISA Primary Screen | THP-1 LPS/ATP IL-1B secretion, AlphaLISA, 16 h; stronger effect = lower value | activity change, % at 57.5 µM | actives 4.7% (n = 360,000); in the data active = activity change below about -50%; inconclusive = mostly about -30% to -49%; note: % is set by controls: 0 for no effect and ±100 for the full control effect
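Secreted IL-1B measured by AlphaLISA bead assay after 16 h compound exposure of THP-1 cells; compounds (final up to 57.5 uM) added 1 h before LPS (250 ng/mL) and ATP (1.25 mM) stimulation; lower signal means less secretion.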
Vif-APOBEC3G blk: qHTS for Inhibitors of Vif-A3G Interactions: qHTS. AID 602310, 2012. actives 0.076% (n = 410,000). DNA dC->dU-editing enzyme APOBEC-3G (Homo sapiens), Q9HC16. Potency, µM (series often up to 46.1 µM), for inactives: top-dose activity, negative = active, most hits filed as inhibitors. HeLa A3G-eYFP + Vif (tagged APOBEC3G with the HIV-1 protein that degrades it), YFP fluorescence, overnight; note: potency is the fitted concentration of half-maximal effect; % is set by controls: 0 for no effect and ±100 for the full control effect; nearly all actives have a fitted effect of over 60% in size
Target sequence (Q9HC16 whole entry, looked up): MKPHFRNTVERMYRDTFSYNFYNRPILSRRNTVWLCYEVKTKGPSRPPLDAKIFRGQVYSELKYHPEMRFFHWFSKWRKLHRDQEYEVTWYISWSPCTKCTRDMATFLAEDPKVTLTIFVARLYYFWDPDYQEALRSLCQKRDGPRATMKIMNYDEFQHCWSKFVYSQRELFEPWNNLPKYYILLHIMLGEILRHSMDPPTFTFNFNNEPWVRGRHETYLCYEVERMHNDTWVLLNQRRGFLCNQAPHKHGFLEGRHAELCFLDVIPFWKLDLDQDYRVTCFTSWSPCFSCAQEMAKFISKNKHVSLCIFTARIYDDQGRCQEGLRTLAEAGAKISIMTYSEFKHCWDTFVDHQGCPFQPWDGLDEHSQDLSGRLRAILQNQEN
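Read-out is eYFP fluorescence (Ex 488/Em 500-530) from Vif-expressing HeLa A3G-eYFP cells; more signal means A3G escaped Vif-mediated degradation. Cells plated overnight, compound pinned in, incubated overnight at 37 deg C.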
The depositor's hits bear a star; ? = inconclusive; . = no result shown. Unless noted, calls come from the whole dose curve; as a rule, active = well fitted curve in the direction sought with a large enough effect; inconclusive = small, poorly fitted or top-dose-only effect, or another doubt; inactive = no such curve, though single readings can be large; an effect the other way counts as inactive or inconclusive.

SMILES	Giardia kill	MCF10A rereplic	Vif-APOBEC3F blk	SW480 rereplic	IL-1B inflam inh	Vif-APOBEC3G blk
Cn1c(-c2ccc(C#N)cc2)c(C#Cc2ccccc2)c2ccccc21	-5	?	-9%	1.3µM*	5	-9%
C#CCOCCOCCOCCNc1nc(N2CCN(C(=O)CCCCCCCCCCNC(=O)[C@@H](CCC(=O)O)n3cc(CCCCCN)nn3)CC2)nc(N2CCN(C(=O)CCCCCCCCCCNC(=O)[C@H]([C@@H](C)CC)n3cc(CCCCCN)nn3)CC2)n1	-19	-7%	-17%	-2%	-95*	-12%
O=C1C=C(N2CCOCC2)c2cccc3cccc1c23	.	.	0%	.	-8	-8%
Cc1cc(S(=O)(=O)N2CCCOC2CNC(=O)C(=O)NCc2ccco2)ccc1F (stereo not given)	-19	8.2µM*	-11%	?	7	-29%
C#CCOCCOCCOCCNc1nc(N2CCN(C(=O)CCCCCCCCCCNC(=O)[C@H](CO)n3cc(CCCSC)nn3)CC2)nc(N2CCN(C(=O)CCCCCCCCCCNC(=O)[C@H](CCCCN)n3cc(CCO)nn3)CC2)n1	-4	?	-8%	?	-61*	-13%
COCCN(CCOC)C(=O)c1cc2sc3ccccc3c2s1	-10	-5%	-1%	5%	?	-3%
CC(C)(C)c1ccc(NC(=O)N2CCCN(c3c(Cl)cncc3Cl)CC2)cc1	5	7.3µM*	-1%	?	-65*	7%
C#CCOCCOCCOCCNc1nc(N2CCN(C(=O)CCCCCCCCCCNC(=O)[C@H]([C@@H](C)CC)n3cc(CCCCCN)nn3)CC2)nc(N2CCN(C(=O)CCCCCCCCCCNC(=O)[C@H](CO)n3cc(CCCCCN)nn3)CC2)n1	9	3%	3%	-4%	-83*	-18%
COc1ccc(C2c3ccc(O)cc3Oc3ncn4nc(-c5ccncc5)nc4c32)cc1OC (stereo not given)	-11	0%	-4%	?	-70*	1%
O=Cc1ccc(I)cc1	.	.	.	.	.	-2%
COc1ccc(Cn2c(=O)n(Cc3ccco3)c(=O)c3oc4ccccc4c32)cc1	.	.	?	.	.	-1%
O=C(COC(=O)/C=C/c1ccc([N+](=O)[O-])cc1)NCc1ccccc1	0	3%	4%	-4%	61	-1%
Cc1[nH]c2ccccc2c1C(=O)CNc1ccc(Br)cc1	.	.	.	.	.	-21%
CC(C)OP(=O)(OC(C)C)/C(C=O)=N\Nc1ccc([N+](=O)[O-])cc1	11	0%	2%	-15%	-90*	-15%
O=C(Nc1ccncc1)C1CCCN(S(=O)(=O)c2cccc3cccnc23)C1 (stereo not given)	-8	9.2µM*	-16%	2.1µM*	33	?
Cc1ccc(Nc2c(-c3ccc(N(C)C)cc3)nc3ccccn23)cc1	.	.	-2%	.	.	0%
COc1cccc(NC(=O)Cn2c(=O)ccc3cc(S(=O)(=O)N4CCC(C)CC4)ccc32)c1	.	.	-7%	.	.	0%
Cc1ccc(NC(=O)c2cc3nc(-c4ccc5c(c4)OCO5)cc(C(F)(F)F)n3n2)cc1Cl	.	.	3%	.	.	2%
CCCCC(=O)OC1CCC2C3CCc4cc(O)ccc4C3CC[C@]12C (stereo not given in full)	.	19µM*	.	3%	.	.
COc1ccc([N+](=O)[O-])cc1Nc1c2ccccc2nc2ccccc12	17	2.9µM*	?	?	-29	?
Cc1ccc([N+](=O)[O-])cc1NC(=O)Cc1ccc(F)cc1	-19	7%	8%	1%	-16	-1%
O=C(NCc1cccc(Cl)c1)c1ccc(NC(=O)N2CC3CCCN3c3ccccc32)cc1 (stereo not given)	.	.	-14%	.	.	-3%
CC(C)(C)n1cnc2cc(NC(=O)c3cccs3)ccc21	2	-8%	9%	-7%	-70*	0%
COc1cccc(C=Cc2nccc3ccccc23)c1OC	.	.	-3%	.	-58*	?
NC(=N\N=Cc1ccccc1)/C(N)=N/N=Cc1ccccc1	11	-1%	?	0%	-6	0%
SMILES	Giardia kill	MCF10A rereplic	Vif-APOBEC3F blk	SW480 rereplic	IL-1B inflam inh	Vif-APOBEC3G blk
CCc1nc2ccccc2n1Cc1ccc(OC)c(OC)c1	14	12%	11%	-3%	24	1%
COC(=O)C1C(O)=C(C(C)=Nc2cccc3ccccc23)C(=O)CC1(C)C (stereo not given)	36	12%	-1%	5.8µM*	67	4%
CC(C)NC(=O)NC(=O)COc1ccc(Br)cc1Br	-4	23µM*	6%	12%	0	-13%
CCOc1cc(C2NN=C(c3ccc(C)cc3)S2)ccc1O (stereo not given)	-13	18µM*	-1%	-7%	-5	-16%
CCCc1cc(=O)[nH]c(Nc2ccccc2O)n1	.	.	?	.	.	-15%
c1ccc(N2CC3CCc4ccccc4C3=N2)cc1 (stereo not given)	5	21µM*	-1%	7.3µM*	42	1%
O=C(/C=C/c1ccccc1Cl)Nc1ccccc1	-11	4%	7%	-5%	-65*	0%
CC(=O)Nc1ccc(NC(=O)c2ccc(S(=O)(=O)N(C)c3ccccc3)cc2)cc1	6	12%	-26%	1%	0	-1%
Cc1ccccc1N1CCN(C2=NC(=O)/C(=C\c3cccs3)S2)CC1	10	6.5µM*	1%	?	-26	-9%
S=C(NCCc1ccccc1)Nc1c(Cl)cccc1Cl	-2	?	?	14%	-64*	-1%
C/C(=N\NC(=O)c1ccccc1NC(=O)c1ccc(Cl)cc1)c1ccncc1	-96*	2%	-2%	4%	35	8%
COc1ccc(CCC(=O)N2CCN(S(=O)(=O)c3ccc(C)cc3)CC2)cc1	-6	9%	0%	0%	-22	3%
Cc1cc(Cn2nc(C(=O)NCc3cccc(Br)c3)cc2-c2ccccc2)on1	13	?	-1%	?	-58*	-3%
COc1cccc(NC(=O)c2cc3c(=O)n(C)c4ccccc4c3n2C)c1	.	.	-4%	.	.	-1%
CCCCCC=CCC=CCCCCCCCC(=O)OCC	.	6%	.	0%	.	.
COc1ccc(C)cc1NS(=O)(=O)c1ccc2oc(=O)c3ncn(C)c3c2c1	.	.	2%	.	.	-30%

Screens (PubChem)
